Experimental data: PubChem BioAssay (NCATS)
Unmarked numbers belong to inactive results. Inconclusive results are not listed. The source made the active and inactive calls. Unless noted, calls follow the shape of the dose curve; as a rule, active = well fitted curve in either direction with a large enough effect (not every such curve was filed as active); inconclusive = small, poorly fitted or top-dose-only effect, or another doubt; inactive = flat fitted curve, though single readings scatter.

Assays:
[1] = target: Lysosomal acid glucosylceramidase (Homo sapiens) (UniProt P04062); experiment: Glucocerebrosidase-p2 (AID 348; in the data active = potency below about 10 µM; also: potency is read from the fitted curve at half-maximal effect); details: purified GBA, blue fluorogenic substrate, 40 min
Lysosomal acid glucosylceramidase (Homo sapiens), sequence (P04062 whole entry, looked up): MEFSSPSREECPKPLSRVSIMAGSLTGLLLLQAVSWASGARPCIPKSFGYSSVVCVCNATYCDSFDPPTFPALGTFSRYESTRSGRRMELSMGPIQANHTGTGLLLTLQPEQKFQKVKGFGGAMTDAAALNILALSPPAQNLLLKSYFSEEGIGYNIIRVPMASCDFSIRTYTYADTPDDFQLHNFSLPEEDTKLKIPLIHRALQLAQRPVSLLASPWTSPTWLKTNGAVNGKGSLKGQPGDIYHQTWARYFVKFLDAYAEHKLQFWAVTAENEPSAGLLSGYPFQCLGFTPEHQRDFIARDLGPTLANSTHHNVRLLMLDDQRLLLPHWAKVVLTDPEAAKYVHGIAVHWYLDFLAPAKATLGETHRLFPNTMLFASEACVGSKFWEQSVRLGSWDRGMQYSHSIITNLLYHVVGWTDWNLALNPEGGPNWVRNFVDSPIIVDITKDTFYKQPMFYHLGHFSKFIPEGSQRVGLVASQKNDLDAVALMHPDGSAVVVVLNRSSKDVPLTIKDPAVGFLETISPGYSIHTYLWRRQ
Procedure, shortened: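 Normal human glucocerebrosidase (0.2 nM) with blue fluorogenic substrate (80 uM final) in citrate/phosphate pH 5.9 with 10mM sodium taurocholate, 0.01% tween-20; 40 min RT, NaOH/glycine stop; fluorescence Ex 365/Em 440; AC50 from a titration from 0.6 nM upwards.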

[2] = AP1 Signaling Pathway (AID 357); details: ME-180 AP-1-bla reporter, EGF-induced, beta-lactamase ratio, 5 h; at 7.69 µM (top of the series) unless noted;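 also: ME-180 reporter cells stimulated with EGF at its EC50 level; % is scaled to controls: 0 for no effect and ±100 for the full control effect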
Procedure, shortened: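 Cells are seeded overnight, exposed to compound titrations and an EC50 level of EGF for 5 hours at 37 °C, then loaded with CCF4 dye for 2.5 hours. Beta-lactamase activity under the AP-1 element is read as a blue/green ratio.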

[3] = NFAT Signaling Pathway (AID 444); details: Jurkat NFAT-bla M1, carbachol, beta-lactamase ratio, 5 h; at 7.69 µM (top of the series) unless noted;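 also: carbachol stimulus at about its EC50 of 1 µM final; % is scaled to controls: 0 for no effect and ±100 for the full control effect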
Procedure, shortened: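 Read-out: CCF4 FRET ratio (460 nm/530 nm) after 1 h RT dye loading, used for %activity and AC50 from titration series. Cells: Jurkat NFAT-β-lactamase/M1 line, treated with compound plus 1 uM carbachol for 5 h, 37 °C.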

[4] = Stat Signaling Pathway (AID 446); details: ME-180 (cervical carcinoma) SIE beta-lactamase reporter, IL-6 stimulated, 5 h; at 7.69 µM (top of the series) unless noted;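 also: ME-180 cervical cancer cells given 40 pM IL-6 alongside compound; SIE-controlled beta-lactamase reporter measured as 460/530 nm FRET emission ratio; % is scaled to controls: 0 for no effect and ±100 for the full control effect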
Procedure, shortened: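 FRET read-out (405 nm excitation, 460/530 nm emission) of a beta-lactamase reporter under a STAT-inducible element in ME-180 cervical carcinoma cells. Cells with compound receive 40 pM IL-6 for 5 h. Values are normalised to AC90 stimulation and AC90 JAK-inhibitor controls.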

[5] = target: Glucocorticoid receptor (Homo sapiens) (UniProt P04150); experiment: GR-GFP Redistribution (AID 450;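 active = compounds whose dose series gives a full or clear partial fitted curve of increased nuclear translocation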; also: potency is read from the fitted curve at half-maximal effect); details: U2OS GR-GFP nuclear translocation, laser cytometry, 2 h
Glucocorticoid receptor (Homo sapiens), sequence (P04150 whole entry, looked up, the tested form may be a part): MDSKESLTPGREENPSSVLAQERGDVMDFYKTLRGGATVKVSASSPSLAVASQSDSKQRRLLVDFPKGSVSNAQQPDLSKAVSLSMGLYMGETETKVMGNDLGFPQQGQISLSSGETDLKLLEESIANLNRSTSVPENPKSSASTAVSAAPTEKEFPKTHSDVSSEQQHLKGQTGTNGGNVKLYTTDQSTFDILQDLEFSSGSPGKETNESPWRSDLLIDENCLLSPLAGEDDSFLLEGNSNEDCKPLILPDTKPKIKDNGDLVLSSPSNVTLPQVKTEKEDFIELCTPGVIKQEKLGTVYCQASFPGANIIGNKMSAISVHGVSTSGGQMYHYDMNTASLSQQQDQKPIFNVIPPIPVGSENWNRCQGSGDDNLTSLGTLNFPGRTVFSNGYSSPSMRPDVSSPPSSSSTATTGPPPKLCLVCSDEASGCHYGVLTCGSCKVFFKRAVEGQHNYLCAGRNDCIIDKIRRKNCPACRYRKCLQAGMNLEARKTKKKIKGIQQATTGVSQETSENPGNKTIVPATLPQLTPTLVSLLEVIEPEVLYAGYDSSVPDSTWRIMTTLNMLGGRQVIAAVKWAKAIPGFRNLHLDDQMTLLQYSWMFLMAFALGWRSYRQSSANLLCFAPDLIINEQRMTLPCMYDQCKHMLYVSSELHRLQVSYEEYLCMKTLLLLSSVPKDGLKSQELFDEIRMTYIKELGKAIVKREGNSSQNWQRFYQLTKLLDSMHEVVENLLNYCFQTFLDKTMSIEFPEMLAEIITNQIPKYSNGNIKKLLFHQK

[6] = target: Glucocorticoid receptor (Homo sapiens) (UniProt P04150); experiment: GR-EFC Redistribution (AID 451; calls by dose curve; also: potency is read from the fitted curve at half-maximal effect); details: CHO-K1 GR-EFC translocation, beta-gal luminescence, 2 h
Procedure, shortened: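 Translocation of GR-ED fusion to nuclear EA restores b-gal, read by luminescence after 1 h room-temperature detection. Engineered CHO-K1 biosensor cells, 1,000/well, exposed 2 h at 37 C to titrations up to 46 uM final.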

[7] = target: Mitogen-activated protein kinase 10 (Mus musculus) (UniProt Q61831); experiment: JNK3 AlphaScreen Assay (AID 530); details: JNK3 lysate, c-Jun phosphorylation; series mostly up to 11.4 µM;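 also: kinase came from lysate of stimulated human HepG2 cells; signal reports phosphorylation of biotinylated GST-cJun 1-79 at Ser73 with 10 µM ATP; % is scaled to controls: 0 for no effect and ±100 for the full control effect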
Procedure, shortened: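 Kinase buffer: 20 mM Tris-HCl pH 7.6, 10 mM MgCl2, 1 mM DTT, 0.1 mM Na3VO4, 0.01% Tween-20; ATP 10 uM. Substrate biotin-GST-cJun(1-79), enzyme from activated HepG2 lysates. Detection by Ser73 phospho-antibody AlphaScreen.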

[8] = target: 3',5'-cyclic-AMP phosphodiesterase 4B (Homo sapiens) (UniProt Q07343); experiment: qHTS Assay for Inhibitors of PDE-IV (AID 607; active = well fitted activation curve with a large enough effect in the main read-out, with a control signal flat, not every such curve was filed as active; also: % of control where 0% means no effect); details: HEK293 ACTOne CNG channel cells, membrane potential fluorescence; series mostly up to 22.9 µM
3',5'-cyclic-AMP phosphodiesterase 4B (Homo sapiens), sequence (Q07343 whole entry, looked up): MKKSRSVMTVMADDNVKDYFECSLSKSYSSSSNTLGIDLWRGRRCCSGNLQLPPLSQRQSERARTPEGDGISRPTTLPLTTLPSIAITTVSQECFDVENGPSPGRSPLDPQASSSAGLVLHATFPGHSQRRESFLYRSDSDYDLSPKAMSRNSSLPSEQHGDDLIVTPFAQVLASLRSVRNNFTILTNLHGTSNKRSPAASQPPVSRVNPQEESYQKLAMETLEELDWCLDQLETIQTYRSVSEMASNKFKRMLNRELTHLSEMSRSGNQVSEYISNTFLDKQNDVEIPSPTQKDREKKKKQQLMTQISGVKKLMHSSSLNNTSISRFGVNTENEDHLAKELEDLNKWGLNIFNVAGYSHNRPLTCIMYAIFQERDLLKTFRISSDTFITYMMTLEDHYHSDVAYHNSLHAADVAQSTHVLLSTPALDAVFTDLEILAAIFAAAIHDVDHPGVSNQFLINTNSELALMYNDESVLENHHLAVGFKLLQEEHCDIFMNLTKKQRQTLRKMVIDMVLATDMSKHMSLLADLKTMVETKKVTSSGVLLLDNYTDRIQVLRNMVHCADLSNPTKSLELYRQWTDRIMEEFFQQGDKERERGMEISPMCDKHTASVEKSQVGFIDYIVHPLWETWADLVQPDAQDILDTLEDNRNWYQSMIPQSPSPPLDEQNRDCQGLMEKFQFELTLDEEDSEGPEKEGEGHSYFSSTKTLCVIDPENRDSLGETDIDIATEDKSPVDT
Procedure, shortened: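 Cell-based read-out of cAMP via a modified cyclic nucleotide-gated channel and membrane potential dye (535/590 nm) in HEK293 cells expressing PDE4 endogenously. Compounds tested up to 22.9 uM final; 100 uM RO 20-1724 reference.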

SMILES: Cn1cnc([N+](=O)[O-])c1Sc1nc(N)nc2c1ncn2[C@H]1C[C@H](O)[C@@H](CO)O1
- Potency [1]: > 11.4 µM
- activity change, negative = inhibition [2]: -4.23%
- activity change, negative = inhibition [3]: -2.48%
- activity, negative = inhibition [4]: 0.176%
- Potency [5]: > 46 µM
- Potency [6]: > 9.22 µM
- Potency [7]: inactive
- Potency [8]: inactive

SMILES: CSCC[C@@H](C(=O)O)N(C)C
- Potency [1]: > 11.4 µM
- activity change, negative = inhibition [2]: 3.21%
- activity change, negative = inhibition [3]: 7.85%
- activity, negative = inhibition [4]: 2.15%
- Potency [5]: > 46 µM
- Potency [6]: > 9.22 µM
- Potency [7]: inactive
- Potency [8]: inactive

SMILES: CSc1ccc(NC(=O)[C@H]2CCCC[C@@H]2C(=O)O)cc1
- Potency [1]: > 11.4 µM
- activity change, negative = inhibition [2]: 2.18%
- activity change, negative = inhibition [3]: 4.17%
- activity, negative = inhibition [4]: 3.36%
- Potency [5]: > 46 µM
- Potency [6]: > 9.22 µM
- Potency [7]: inactive
- Potency [8]: inactive

SMILES: CO[C@@H]1/C=C\O[C@]2(C)Oc3c(C)c(O)c4c(O)c(c(CN(C)C)c(O)c4c3C2=O)NC(=O)/C(C)=C\C=C[C@@H](C)[C@@H](O)[C@H](C)[C@@H](O)[C@H](C)[C@H](OC(C)=O)[C@@H]1C
- Potency [1]: > 11.4 µM
- activity change, negative = inhibition [2]: -3.25%
- activity change, negative = inhibition [3]: 17.6%
- activity, negative = inhibition [4]: -2.18%
- Potency [5]: > 46 µM
- Potency [6]: > 9.22 µM
- Potency [7]: inactive
- Potency [8]: inactive

SMILES: NC1(C(=O)OCc2ccccc2)CCCC1
- Potency [1]: > 11.4 µM
- activity change, negative = inhibition [2]: 8.77%
- activity change, negative = inhibition [3]: -4.79%
- activity, negative = inhibition [4]: 3.45%
- Potency [5]: > 46 µM
- Potency [6]: > 9.22 µM
- Potency [7]: inactive
- Potency [8]: inactive

SMILES: N[C@@H](CSC1(c2ccc(Cl)cc2)c2ccccc2-c2ccccc21)C(=O)O
- Potency [1]: > 11.4 µM
- activity change, negative = inhibition [2]: -8.46%
- activity change, negative = inhibition [3]: 10.1%
- activity, negative = inhibition [4]: -2.38%
- Potency [5]: > 46 µM
- Potency [6]: > 9.22 µM
- Potency [7]: inactive
- Potency [8]: inactive

SMILES: Nc1ccccc1N=Nc1c(S(=O)(=O)O)cc2cc(S(=O)(=O)O)cc(O)c2c1O
- Potency [1]: > 11.4 µM
- activity change, negative = inhibition [2]: -8.99%
- activity change, negative = inhibition [3]: -1.89%
- activity, negative = inhibition [4]: -10.2%
- Potency [5]: > 46 µM
- Potency [6]: > 9.22 µM
- Potency [7]: inactive
- Potency [8]: inactive

SMILES: CC1(C)CC(Nc2ccc(Nc3ccccc3)cc2)CC(C)(C)N1
- Potency [1]: > 11.4 µM
- activity change, negative = inhibition [2]: -24.4%
- activity change, negative = inhibition [3]: 6.65%
- activity, negative = inhibition [4]: -6.18%
- Potency [5]: > 46 µM
- Potency [6]: > 9.22 µM
- Potency [7]: inactive
- Potency [8]: inactive

SMILES: N=C(N)SCCON1C(=O)c2ccccc2C1=O
- Potency [1]: > 11.4 µM
- activity change, negative = inhibition [2]: 5.96%
- activity change, negative = inhibition [3]: -3.83%
- activity, negative = inhibition [4]: -5.8%
- Potency [5]: > 46 µM
- Potency [6]: > 9.22 µM
- Potency [7]: inactive
- Potency [8]: inactive

SMILES: O=C(O)CN1C(=O)O[C@@H](c2ccccc2)C1=O
- Potency [1]: > 11.4 µM
- activity change, negative = inhibition [2]: -1.65%
- activity change, negative = inhibition [3]: 11.5%
- activity, negative = inhibition [4]: -12.2%
- Potency [5]: > 46 µM
- Potency [6]: > 9.22 µM
- Potency [7]: inactive
- Potency [8]: inactive

SMILES: CC1(C)CCC(=O)N[C@H]1CC(=O)C[C@H]1NC(=O)CCC1(C)C
- Potency [1]: > 11.4 µM
- activity change, negative = inhibition [2]: -7.26%
- activity change, negative = inhibition [3]: 13%
- activity, negative = inhibition [4]: 3.06%
- Potency [5]: > 46 µM
- Potency [6]: > 9.22 µM
- Potency [7]: inactive
- Potency [8]: inactive

SMILES: O=C1c2cccc(O)c2C(=O)c2c(O[C@@H]3O[C@H](CO)[C@@H](O)[C@H](O)[C@@H]3O)cccc21
- Potency [1]: 2.95 µM (active)
- activity change, negative = inhibition [2]: 29.9%
- activity change, negative = inhibition [3]: 5.22%
- activity, negative = inhibition [4]: 8.12%
- Potency [5]: > 46 µM
- Potency [6]: > 9.22 µM
- Potency [7]: inactive
- Potency [8]: inactive

SMILES: CN1CCN(c2ncc3nc(CCc4ccccc4)c(=O)n(CCC#N)c3n2)CC1
- Potency [1]: > 11.4 µM
- activity change, negative = inhibition [2]: -1.24%
- activity change, negative = inhibition [3]: -8.66%
- activity, negative = inhibition [4]: -3.93%
- Potency [5]: > 9.22 µM
- Potency [6]: > 46 µM
- Potency [7]: inactive
- Potency [8]: inactive

SMILES: O=C(O)C(F)(F)C(F)(F)C(F)(F)C(F)(F)C(=O)O
- Potency [1]: > 11.4 µM
- activity change, negative = inhibition [2]: -0.129%
- activity change, negative = inhibition [3]: 6.75%
- activity, negative = inhibition [4]: 5.2%
- Potency [5]: > 46 µM
- Potency [6]: > 9.22 µM
- Potency [7]: inactive
- Potency [8]: inactive

SMILES: CC(=O)Nc1nc2ncc(C=O)nc2c(=O)[nH]1
- Potency [1]: > 11.4 µM
- activity change, negative = inhibition [2]: -2.43%
- activity change, negative = inhibition [3]: 17.3%
- activity, negative = inhibition [4]: 5.76%
- Potency [5]: > 46 µM
- Potency [6]: > 9.22 µM
- Potency [7]: inactive
- Potency [8]: inactive

SMILES: Ic1ccc2c(c1)N(c1ccccc1)c1cc(Nc3ccc4nc5ccc(I)cc5[n+](-c5ccccc5)c4c3)ccc1N2
- Potency [1]: 7.99 µM (active)
- activity change, negative = inhibition [2]: -4%
- activity change, negative = inhibition [3]: -3.73%
- activity, negative = inhibition [4]: -4.86%
- Potency [5]: > 46 µM
- Potency [6]: > 9.22 µM
- Potency [7]: inactive
- Potency [8]: inactive

SMILES: Cc1cccc2cc3ccc4ccccc4c3cc12
- Potency [1]: > 11.4 µM
- activity change, negative = inhibition [2]: -0.591%
- activity change, negative = inhibition [3]: -3.47%
- activity, negative = inhibition [4]: 19.6%
- Potency [5]: > 46 µM
- Potency [6]: > 9.22 µM
- Potency [7]: inactive
- Potency [8]: inactive
